Reference: the supplement of paper PMC10849652
Targets with a hit are over-represented here; the source holds about 7,900 in all. About 0.6% of all pairs of compound and target were hits.

Key:
Assay in all cases: log2 fold change, soluble protein after heating vs DMSO (PISA); higher = thermal stabilisation; K562 cells, 10 uM, 30 min; active = over 0.2 and 3.5 SD of the protein, either way, in both replicates (recomputed)
IRAK-1-4 Inhibitor I = compound: C1COCCN1CCN2C3=CC=CC=C3N=C2NC(=O)C4=CC(=CC=C4)[N+](=O)[O-] [IRAK-1-4 Inhibitor I]
Method in brief: (§1)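 K562 cells at 2×10^6 cells/mL were treated for 30 min with 10 μM compound, and aliquots were heated for 3 min over 48°C-58°C before pooling. Extraction used PBS with 0.5% NP-40 at 4°C, and soluble protein was the supernatant after 21,000xg for 90 min, measured by TMTpro 16plex LC-MS/MS with channel sums equalised. Thermal stability values, relative to control samples and from duplicates, are log2 fold changes.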

ibrutinib = compound: C=CC(=O)N1CCC[C@@H](n2nc(-c3ccc(Oc4ccccc4)cc3)c3c(N)ncnc32)C1 [ibrutinib]
Method in brief: as §1

[1] = compound: CC(=O)c1cnc2ccc(-c3cc(Cl)c(O)c(Cl)c3)nc2c1N[C@H]1CC[C@H](CN(C)C)CC1
Method in brief: as §1

ralimetinib = compound: CC(C)(C)Cn1c(N)nc2ccc(-c3[nH]c(C(C)(C)C)nc3-c3ccc(F)cc3)nc21 [ralimetinib]
Method in brief: as §1

[2] = compound: CC(C)(O)CC(=O)NCCn1ccc2ncnc(Nc3ccc(Oc4cccc(C(F)(F)F)c4)c(Cl)c3)c21
Method in brief: as §1

[3] = compound: CC(C)C1=C2N=C(C=C(N2N=C1)NCC3=CC=CC=C3)NCCCCCCN
Method in brief: as §1

[4] = compound: CC(C)C[C@@H](C=O)NC(=O)[C@H](CC(C)C)NC(=O)[C@H](CC(C)C)NC(=O)OCc1ccccc1
Method in brief: as §1

pinometostat = compound: CC(C)N(C[C@H]1O[C@@H](n2cnc3c(N)ncnc32)[C@H](O)[C@@H]1O)[C@H]1C[C@@H](CCc2nc3cc(C(C)(C)C)ccc3[nH]2)C1 [pinometostat]
Method in brief: as §1

[5] = compound: CC1=C(C(CC(=O)N1)C2=CC=C(C=C2)C(F)(F)F)C(=O)NC3=C(C=C4C(=C3)C=NN4)F
Method in brief: as §1

[6] = compound: CC1=C(C2=C(C=C1)C(=O)C3=CC=CC=C3N2CCCN)C
Method in brief: as §1

[7] = compound: CC1=C(C=C(C=C1)NC(=O)C2=CC(=CC=C2)C(C)(C)C#N)NC3=CC4=C(C=C3)N=CN(C4=O)C
Method in brief: as §1

[8] = compound: CC1=C(C=C(C=C1)NC(=O)C2=CC(=CC=C2)N(C)C)NC(=O)C3=CC=C(C=C3)O
Method in brief: as §1

[9] = compound: CC1=CC=C(C=C1)SC2=C3C=C(SC3=CN=C2)C(=O)N
Method in brief: as §1

[10] = compound: CC1=NC(=CC=C1)C2=C(N=C(N2)C(C)(C)C)C3=CC4=NC=CN=C4C=C3
Method in brief: as §1

Nexturastat A = compound: CCCCN(Cc1ccc(C(=O)NO)cc1)C(=O)Nc1ccccc1 [Nexturastat A]
Method in brief: as §1

vemurafenib = compound: CCCS(=O)(=O)Nc1ccc(F)c(C(=O)c2c[nH]c3ncc(-c4ccc(Cl)cc4)cc23)c1F [vemurafenib]
Method in brief: as §1

[11] = compound: CCCS(=O)(=O)Nc1ccc(F)c(C(=O)c2c[nH]c3ncc(Cl)cc23)c1F
Method in brief: as §1

[12] = compound: CCCc1cc(C)[nH]c(=O)c1CNC(=O)c1cc(-c2ccnc(N3CCN(C)CC3)c2)cc2c1cnn2C(C)C
Method in brief: as §1

givinostat = compound: CCN(CC)Cc1ccc2cc(COC(=O)Nc3ccc(C(=O)NO)cc3)ccc2c1 [givinostat]
Method in brief: as §1

barasertib = compound: CCN(CCCOc1ccc2c(Nc3cc(CC(=O)Nc4cccc(F)c4)[nH]n3)ncnc2c1)CCOP(=O)(O)O [barasertib]
Method in brief: as §1

Measured: log2 fold change

DHX40 (UniProt Q8IX18)
inactive: IRAK-1-4 Inhibitor I 0.047 | ibrutinib -0.04 | [1] -0.069 | ralimetinib -0.036 | [2] -0.07 | [3] -0.075 | [4] -0.038 | pinometostat 0.047 | [5] 0.061 | [6] 0.096 | [7] 0.105 | [8] -0.047 | [9] 0.02 | [10] -0.027 | Nexturastat A 0.12 | vemurafenib 0 | [11] 0.043 | [12] 0.025 | givinostat 0.087 | barasertib -0.002

DHRS7B (UniProt Q6IAN0)
inactive: IRAK-1-4 Inhibitor I 0.027 | ibrutinib -0.017 | [1] -0.063 | ralimetinib 0.23 | [2] 0.055 | [3] 0.115 | [4] -0.113 | pinometostat -0.055 | [5] -0.049 | [6] -0.003 | [7] -0.008 | [8] -0.066 | [9] -0.049 | [10] -0.001 | Nexturastat A 0.003 | vemurafenib 0.066 | [11] 0.06 | [12] 0.04 | givinostat -0.029 | barasertib -0.004

EGLN1 (UniProt Q9GZT9)
inactive: IRAK-1-4 Inhibitor I 0.016 | ibrutinib -0.054 | [1] -0.027 | ralimetinib -0.034 | [2] -0.01 | [3] -0.083 | [4] 0.018 | pinometostat 0.045 | [5] -0.002 | [6] -0.029 | [7] -0.14 | [8] 0.009 | [9] -0.013 | [10] 0.048 | Nexturastat A -0.096 | vemurafenib -0.007 | [11] 0.006 | [12] 0.017 | givinostat -0.191 | barasertib 0.066

EIF4G1 isoform 8 (UniProt Q04637)
inactive: IRAK-1-4 Inhibitor I -0.124 | ibrutinib -0.148 | [1] -0.3 | ralimetinib 0.057 | [2] -0.053 | [3] -0.387 | [4] 0.046 | pinometostat 0.149 | [5] 0.096 | [6] 0.018 | [7] -0.028 | [8] -0.011 | [9] 0.004 | [10] 0.006 | Nexturastat A 0.169 | vemurafenib 0.013 | [11] 0.028 | [12] 0.119 | givinostat 0.057 | barasertib 0.067

EXTL2 (UniProt Q9UBQ6)
inactive: IRAK-1-4 Inhibitor I -0.018 | ibrutinib 0.019 | [1] -0.073 | ralimetinib -0.061 | [2] 0.062 | [3] 0.01 | [4] 0.041 | pinometostat 0 | [5] 0.021 | [6] 0.12 | [7] 0.072 | [8] -0.003 | [9] -0.017 | [10] -0.003 | Nexturastat A -0.163 | vemurafenib -0.002 | [11] -0.031 | [12] -0.043 | givinostat -0.039 | barasertib -0.053

EMD (UniProt P50402)
inactive: IRAK-1-4 Inhibitor I 0.039 | ibrutinib 0.009 | [1] -0.021 | ralimetinib -0.004 | [2] 0.028 | [3] -0.114 | [4] 0.034 | pinometostat 0.013 | [5] 0.021 | [6] -0.042 | [7] -0.056 | [8] 0.011 | [9] -0.076 | [10] -0.04 | Nexturastat A 0.059 | vemurafenib -0.015 | [11] 0.021 | [12] -0.092 | givinostat 0.002 | barasertib 0.002

DIAPH1 (UniProt O60610)
UniProt O60610, sequence (O60610 whole entry, looked up): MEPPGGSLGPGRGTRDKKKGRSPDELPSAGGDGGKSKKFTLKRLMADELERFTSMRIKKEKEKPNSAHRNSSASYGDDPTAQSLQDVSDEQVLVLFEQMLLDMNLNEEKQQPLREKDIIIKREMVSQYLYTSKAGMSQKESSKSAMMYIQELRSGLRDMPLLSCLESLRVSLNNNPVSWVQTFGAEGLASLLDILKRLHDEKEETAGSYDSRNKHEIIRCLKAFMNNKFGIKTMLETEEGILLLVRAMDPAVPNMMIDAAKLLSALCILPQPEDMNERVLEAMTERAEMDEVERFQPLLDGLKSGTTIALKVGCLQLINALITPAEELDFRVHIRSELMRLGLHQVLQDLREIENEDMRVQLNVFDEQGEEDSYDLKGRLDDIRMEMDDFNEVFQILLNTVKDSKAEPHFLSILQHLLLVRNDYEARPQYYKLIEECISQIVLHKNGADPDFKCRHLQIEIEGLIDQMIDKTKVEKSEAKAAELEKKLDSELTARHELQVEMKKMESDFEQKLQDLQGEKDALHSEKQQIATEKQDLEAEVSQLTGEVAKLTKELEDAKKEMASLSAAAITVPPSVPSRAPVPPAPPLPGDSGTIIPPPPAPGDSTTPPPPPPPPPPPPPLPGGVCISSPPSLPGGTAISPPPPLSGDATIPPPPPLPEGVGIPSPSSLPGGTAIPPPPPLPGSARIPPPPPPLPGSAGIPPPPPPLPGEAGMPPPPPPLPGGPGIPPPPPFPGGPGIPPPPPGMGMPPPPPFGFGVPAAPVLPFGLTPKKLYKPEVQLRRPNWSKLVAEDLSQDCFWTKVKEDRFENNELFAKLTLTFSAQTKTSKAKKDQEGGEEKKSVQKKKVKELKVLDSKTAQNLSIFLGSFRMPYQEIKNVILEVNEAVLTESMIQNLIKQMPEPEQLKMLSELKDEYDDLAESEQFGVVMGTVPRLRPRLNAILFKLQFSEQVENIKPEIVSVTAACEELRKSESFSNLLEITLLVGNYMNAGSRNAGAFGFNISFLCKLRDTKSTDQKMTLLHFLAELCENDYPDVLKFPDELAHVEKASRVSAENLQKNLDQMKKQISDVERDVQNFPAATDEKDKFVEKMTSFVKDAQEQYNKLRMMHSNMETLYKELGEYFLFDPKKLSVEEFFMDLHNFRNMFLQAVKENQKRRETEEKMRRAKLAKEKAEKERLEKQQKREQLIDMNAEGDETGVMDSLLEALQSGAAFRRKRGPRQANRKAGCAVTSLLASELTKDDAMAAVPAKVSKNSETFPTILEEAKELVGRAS
active: [3] -0.373
inactive: IRAK-1-4 Inhibitor I -0.128 | ibrutinib -0.061 | [1] 0.072 | ralimetinib 0.168 | [2] 0 | [4] 0.07 | pinometostat 0.213 | [5] -0.017 | [6] -0.08 | [7] 0.018 | [8] -0.05 | [9] 0.025 | [10] -0.049 | Nexturastat A 0.19 | vemurafenib 0.041 | [11] 0.062 | [12] 0.08 | givinostat 0.051 | barasertib 0.077

CTSL (UniProt P07711)
inactive: IRAK-1-4 Inhibitor I 0.068 | ibrutinib 0.009 | [1] 0.099 | ralimetinib 0.022 | [2] -0.014 | [4] 0.098 | pinometostat -0.006 | [5] -0.01 | [6] -0.031 | [7] -0.083 | [8] 0.014 | [9] -0.049 | [10] 0.013 | Nexturastat A 0.085 | vemurafenib -0.023 | [11] -0.05 | [12] 0.033 | givinostat 0.121 | barasertib 0.092
active: [3] -0.412

EHD2 (UniProt Q9NZN4)
inactive: IRAK-1-4 Inhibitor I 0.009 | ibrutinib 0.008 | [1] -0.038 | ralimetinib 0.003 | [2] -0.033 | [3] 0.002 | [4] 0.036 | pinometostat -0.044 | [5] 0.003 | [6] 0.001 | [7] -0.037 | [8] -0.026 | [9] -0.007 | [10] 0.059 | Nexturastat A 0.003 | vemurafenib 0.029 | [11] 0.007 | [12] -0.024 | givinostat 0.024 | barasertib 0.03

DDX5 (UniProt P17844)
UniProt P17844, sequence (P17844 whole entry, looked up): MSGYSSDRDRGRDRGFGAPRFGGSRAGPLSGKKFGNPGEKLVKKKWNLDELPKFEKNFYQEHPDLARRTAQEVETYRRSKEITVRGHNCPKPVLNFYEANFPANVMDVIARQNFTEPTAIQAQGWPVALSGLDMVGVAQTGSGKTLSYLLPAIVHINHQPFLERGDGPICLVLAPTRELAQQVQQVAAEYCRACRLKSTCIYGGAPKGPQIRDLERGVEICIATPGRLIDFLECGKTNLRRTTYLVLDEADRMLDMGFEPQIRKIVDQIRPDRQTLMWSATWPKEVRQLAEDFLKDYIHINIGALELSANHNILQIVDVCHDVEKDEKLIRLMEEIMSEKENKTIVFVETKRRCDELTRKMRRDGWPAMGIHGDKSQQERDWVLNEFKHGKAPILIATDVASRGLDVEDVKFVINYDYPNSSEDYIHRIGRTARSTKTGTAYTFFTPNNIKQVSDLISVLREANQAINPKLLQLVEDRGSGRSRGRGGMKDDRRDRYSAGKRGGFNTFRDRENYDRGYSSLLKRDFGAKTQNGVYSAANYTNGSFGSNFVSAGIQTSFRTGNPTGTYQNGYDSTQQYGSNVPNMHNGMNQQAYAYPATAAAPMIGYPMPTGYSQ
active: [1] -0.358
inactive: IRAK-1-4 Inhibitor I -0.114 | ibrutinib 0.002 | ralimetinib -0.024 | [2] -0.189 | [3] -0.12 | [4] 0.069 | pinometostat 0.017 | [5] -0.067 | [6] 0.072 | [7] 0.136 | [8] -0.131 | [9] 0.036 | [10] 0.112 | Nexturastat A 0.033 | vemurafenib 0.142 | [11] 0.174 | [12] 0.036 | givinostat 0.178 | barasertib 0.122

DHCR7 (UniProt Q9UBM7)
UniProt Q9UBM7, sequence (Q9UBM7 whole entry, looked up): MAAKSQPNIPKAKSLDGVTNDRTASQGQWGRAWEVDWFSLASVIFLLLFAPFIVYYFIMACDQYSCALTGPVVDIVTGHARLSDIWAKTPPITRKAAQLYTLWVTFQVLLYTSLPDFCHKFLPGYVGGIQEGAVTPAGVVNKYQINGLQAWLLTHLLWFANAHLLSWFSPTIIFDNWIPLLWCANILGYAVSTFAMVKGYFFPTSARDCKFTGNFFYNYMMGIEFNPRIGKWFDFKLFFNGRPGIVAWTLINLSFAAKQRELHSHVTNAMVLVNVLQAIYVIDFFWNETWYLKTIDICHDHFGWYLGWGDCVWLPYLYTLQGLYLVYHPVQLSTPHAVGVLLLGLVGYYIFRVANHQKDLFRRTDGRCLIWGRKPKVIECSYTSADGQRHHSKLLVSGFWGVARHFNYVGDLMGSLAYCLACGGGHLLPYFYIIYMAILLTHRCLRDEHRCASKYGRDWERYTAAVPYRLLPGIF
active: givinostat 0.808
inactive: IRAK-1-4 Inhibitor I -0.045 | ibrutinib -0.091 | [1] -0.085 | ralimetinib 0.056 | [2] 0.067 | [3] -0.021 | [4] 0.011 | pinometostat 0.199 | [5] 0.037 | [6] 0.15 | [7] -0.037 | [8] -0.028 | [9] -0.055 | [10] 0.023 | Nexturastat A 0.104 | vemurafenib 0.011 | [11] 0.039 | [12] 0.139 | barasertib 0.204

DNAJC7 (UniProt Q99615)
inactive: IRAK-1-4 Inhibitor I -0.041 | ibrutinib -0.012 | [1] -0.007 | ralimetinib -0.014 | [2] -0.022 | [3] -0.117 | [4] 0.023 | pinometostat -0.034 | [5] -0.003 | [6] 0.04 | [7] -0.006 | [8] -0.037 | [9] 0.029 | [10] 0.042 | Nexturastat A -0.01 | vemurafenib 0.029 | [11] 0.098 | [12] 0.02 | givinostat 0.032 | barasertib 0.064

FAM118B (UniProt Q9BPY3)
UniProt Q9BPY3, sequence (Q9BPY3 whole entry, looked up): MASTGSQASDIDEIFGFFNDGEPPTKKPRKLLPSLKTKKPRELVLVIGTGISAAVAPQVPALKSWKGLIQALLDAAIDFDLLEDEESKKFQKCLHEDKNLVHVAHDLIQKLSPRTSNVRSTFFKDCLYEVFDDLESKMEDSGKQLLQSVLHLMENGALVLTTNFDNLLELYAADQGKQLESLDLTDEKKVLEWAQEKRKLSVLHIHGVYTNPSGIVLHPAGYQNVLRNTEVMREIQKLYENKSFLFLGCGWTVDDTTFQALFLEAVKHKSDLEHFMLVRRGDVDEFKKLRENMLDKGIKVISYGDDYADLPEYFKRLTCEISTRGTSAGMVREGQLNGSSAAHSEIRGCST
inactive: IRAK-1-4 Inhibitor I 0.039 | ibrutinib 0.073 | [1] -0.118 | ralimetinib 0.051 | [2] -0.199 | [3] -0.145 | [4] 0.065 | pinometostat -0.024 | [5] 0.014 | [6] 0.042 | [7] 0 | [8] 0.03 | [9] 0.037 | [10] 0.055 | Nexturastat A 0.099 | vemurafenib 0.048 | [11] 0.003 | [12] 0.044 | givinostat 0.063 | barasertib 0.093

DBT (UniProt P11182)
UniProt P11182, sequence (P11182 whole entry, looked up): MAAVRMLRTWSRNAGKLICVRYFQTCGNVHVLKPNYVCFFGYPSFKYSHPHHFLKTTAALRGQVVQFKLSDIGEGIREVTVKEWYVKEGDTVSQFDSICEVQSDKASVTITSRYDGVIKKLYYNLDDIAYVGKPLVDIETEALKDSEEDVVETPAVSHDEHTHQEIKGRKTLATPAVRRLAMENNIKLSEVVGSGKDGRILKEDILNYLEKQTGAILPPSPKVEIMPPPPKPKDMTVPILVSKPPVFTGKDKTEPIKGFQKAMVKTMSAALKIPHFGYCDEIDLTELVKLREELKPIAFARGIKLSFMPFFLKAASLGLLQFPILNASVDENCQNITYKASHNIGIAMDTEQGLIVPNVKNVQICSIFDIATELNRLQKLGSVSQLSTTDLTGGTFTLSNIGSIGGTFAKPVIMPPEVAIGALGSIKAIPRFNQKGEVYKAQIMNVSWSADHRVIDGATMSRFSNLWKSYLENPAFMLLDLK
active: [6] 0.352
inactive: IRAK-1-4 Inhibitor I -0.004 | ibrutinib 0.019 | [1] 0.021 | ralimetinib 0.109 | [2] 0.006 | [3] 0.027 | [4] 0.023 | pinometostat 0.002 | [5] 0.015 | [7] 0.001 | [8] -0.017 | [9] 0.01 | [10] -0.015 | Nexturastat A 0.024 | vemurafenib -0.011 | [11] 0.015 | [12] -0.042 | givinostat 0.005 | barasertib -0.033

DNAJB12 (UniProt Q9NXW2)
UniProt Q9NXW2, sequence (Q9NXW2 whole entry, looked up): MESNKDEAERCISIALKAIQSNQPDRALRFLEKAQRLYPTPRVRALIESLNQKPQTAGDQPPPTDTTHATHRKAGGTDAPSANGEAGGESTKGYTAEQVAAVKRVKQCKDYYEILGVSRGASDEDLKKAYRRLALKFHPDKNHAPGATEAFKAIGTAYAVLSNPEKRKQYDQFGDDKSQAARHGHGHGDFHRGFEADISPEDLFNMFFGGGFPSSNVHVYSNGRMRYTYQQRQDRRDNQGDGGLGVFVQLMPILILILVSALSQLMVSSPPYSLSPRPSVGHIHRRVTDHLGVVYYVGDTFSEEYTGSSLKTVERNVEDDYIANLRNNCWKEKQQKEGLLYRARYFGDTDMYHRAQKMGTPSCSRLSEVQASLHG
active: ralimetinib -0.767
inactive: IRAK-1-4 Inhibitor I -0.026 | ibrutinib 0.004 | [1] -0.013 | [2] -0.032 | [3] -0.012 | [4] 0.076 | pinometostat 0.021 | [5] 0.05 | [6] 0.022 | [7] -0.071 | [8] -0.017 | [9] -0.002 | [10] 0.017 | Nexturastat A 0.044 | vemurafenib 0.008 | [11] 0.008 | [12] -0.069 | givinostat 0.06 | barasertib -0.001

EEA1 (UniProt Q15075)
UniProt Q15075, sequence (Q15075 whole entry, looked up): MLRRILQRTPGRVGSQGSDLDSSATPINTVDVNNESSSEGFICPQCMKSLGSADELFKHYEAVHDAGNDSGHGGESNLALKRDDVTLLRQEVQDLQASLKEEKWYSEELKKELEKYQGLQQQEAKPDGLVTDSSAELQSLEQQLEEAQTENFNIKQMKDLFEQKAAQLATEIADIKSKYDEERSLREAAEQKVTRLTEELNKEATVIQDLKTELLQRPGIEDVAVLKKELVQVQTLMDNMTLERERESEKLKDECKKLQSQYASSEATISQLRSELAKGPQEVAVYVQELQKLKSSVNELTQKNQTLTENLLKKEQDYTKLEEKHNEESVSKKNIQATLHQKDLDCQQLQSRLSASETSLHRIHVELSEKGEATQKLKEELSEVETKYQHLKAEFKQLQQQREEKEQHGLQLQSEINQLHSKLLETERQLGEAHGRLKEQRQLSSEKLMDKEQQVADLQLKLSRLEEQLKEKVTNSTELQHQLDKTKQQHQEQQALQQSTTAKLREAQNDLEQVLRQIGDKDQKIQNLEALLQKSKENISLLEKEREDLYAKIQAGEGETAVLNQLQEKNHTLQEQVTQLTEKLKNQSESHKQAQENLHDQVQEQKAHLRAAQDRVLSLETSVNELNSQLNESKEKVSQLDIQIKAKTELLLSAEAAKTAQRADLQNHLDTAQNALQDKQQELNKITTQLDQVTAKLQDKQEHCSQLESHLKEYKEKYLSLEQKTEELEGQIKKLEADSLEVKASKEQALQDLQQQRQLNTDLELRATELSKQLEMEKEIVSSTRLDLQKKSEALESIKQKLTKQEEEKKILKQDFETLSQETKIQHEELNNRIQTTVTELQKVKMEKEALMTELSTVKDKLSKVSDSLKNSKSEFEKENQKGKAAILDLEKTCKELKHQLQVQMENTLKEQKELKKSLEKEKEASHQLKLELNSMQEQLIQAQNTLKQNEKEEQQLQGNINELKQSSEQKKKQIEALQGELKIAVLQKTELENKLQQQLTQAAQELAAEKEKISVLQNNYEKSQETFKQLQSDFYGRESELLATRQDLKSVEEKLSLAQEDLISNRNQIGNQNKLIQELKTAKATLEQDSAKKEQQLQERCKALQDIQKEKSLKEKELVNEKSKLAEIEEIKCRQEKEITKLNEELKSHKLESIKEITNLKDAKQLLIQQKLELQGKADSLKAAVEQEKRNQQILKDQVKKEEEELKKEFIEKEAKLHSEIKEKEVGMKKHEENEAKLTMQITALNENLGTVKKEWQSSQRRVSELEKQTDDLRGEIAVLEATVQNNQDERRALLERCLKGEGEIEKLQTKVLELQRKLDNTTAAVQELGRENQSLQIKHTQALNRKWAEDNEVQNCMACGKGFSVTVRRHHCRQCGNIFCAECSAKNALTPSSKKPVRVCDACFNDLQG
inactive: IRAK-1-4 Inhibitor I 0.037 | ibrutinib 0.002 | [1] 0.02 | ralimetinib -0.068 | [2] 0.013 | [3] 0.025 | [4] -0.022 | pinometostat -0.041 | [5] 0.001 | [6] -0.004 | [7] -0.027 | [8] 0.009 | [9] 0.009 | [10] 0.011 | Nexturastat A -0.035 | vemurafenib -0.024 | [11] 0.003 | [12] -0.036 | givinostat -0.01 | barasertib 0.009
